# Measured values taken from PubChem BioAssay AID504546 (Broad Institute, 2011).
# Results filed as inconclusive are left out. Active and inactive are the calls of the source.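 The calls were made as follows: active = every repeat run fits a falling-signal curve with half-maximal potency within ten times top tested dose; inconclusive = runs disagree, or flat moderate drop, or poor fit; inactive = every run inactive, including signal moving upward.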
# Assay: ADP-Glo luciferase signal interference – biochemical, luminescence, cherry-picked samples, set 2, artefact control for CDK5 inhibitor project, dose response (AID 504546)
# Details: ADP-Glo detection reagent counter screen, 5 uM ADP; series mostly up to 30 µM
row,Structure (SMILES),outcome
1,Cc1cccc(Nc2nc(N)c([N+](=O)[O-])c(NCCO)n2)c1,inactive
2,CCN1C(=O)/C(=C2/Sc3ccc(OC)cc3N2C)SC1=Nc1cccc(O)c1,inactive
3,COc1ccc(Nc2nccc(-c3ccc(C#N)cc3)n2)cc1,inactive
4,CC(C)n1cnc2c(Nc3cccc(Cl)c3)nc(N(CCO)CCCO)nc21,inactive
5,CC(C)n1cnc2c(Nc3cccc(F)c3)nc(NCCO)nc21,inactive
6,COc1ccc2oc(C(=O)NCCC(C)C)c(C)c2c1,inactive
7,Cc1ccc(C(=O)O/N=C(\N)c2ccccn2)cc1C,inactive
8,Nc1nc(Nc2ccccc2)sc1C(=O)c1ccccc1,inactive
9,CC(C)[C@H](CO)Nc1nc(NCc2ccc(S(N)(=O)=O)cc2)c2ncn(C(C)C)c2n1,inactive
10,C=CC(=O)Nc1ccc(Nc2nc(NC3CCC(N(C)C)CC3)nc3c2ncn3C(C)C)cc1 (stereo unspecified),inactive
11,Nc1nc(Nc2ccccc2F)sc1C(=O)c1ccccc1,inactive
12,Nc1cc2c(cc1[N+](=O)[O-])-c1ccccc1C2=NO,inactive
13,Cc1[nH]nc2c1-c1nc3ccccc3nc1C(C)(C)C2,inactive
14,Cc1ccc2[nH]c(C(F)(F)F)cc(=O)c2c1,inactive
15,NC(=O)c1cc([N+](=O)[O-])c(Cl)cc1NCc1cccnc1,inactive
16,CC(C)n1cnc2c(N(C)c3cccc(Cl)c3)nc(N(CCO)CCO)nc21,inactive
17,CC(C)(C)c1ccc(C(=O)O/N=C(\N)c2ccccn2)cc1,inactive
18,CCOc1cc(C(=O)N2CCN(c3ccccn3)CC2)cc(OCC)c1OCC,inactive

row,Structure (SMILES),outcome
1,ON=C1c2ccccc2-c2ccc(O)cc21,inactive
2,CC(C)n1cnc2c(Nc3ccc(F)c(Cl)c3)nc(NCCO)nc21,inactive
3,COc1cc(/C=N/Nc2ccc(C(F)(F)F)cn2)cc(OC)c1O,inactive
4,COc1cc(OC)cc(C(=O)N2CCN(c3ccccn3)CC2)c1,inactive
5,OCCCNc1cc(-c2ccnc(Nc3cccc(Cl)c3)n2)ccn1,inactive
6,Nc1ncnc2c1ncn2C1OC(CO)C(O)C1O (stereo unspecified),inactive
7,CN1CCN(C(=O)c2ccc3c(c2)NC(=O)/C(=C/c2ccccc2)S3)CC1,inactive
8,NC(=O)N/N=C/c1c(O)ccc2oc3c(c12)CCCC3,inactive
9,CCc1cc(C(=O)c2ccc(OC)cc2)c(N)s1,inactive
10,CC[C@H](CO)Nc1nc(Nc2cccc(Cl)c2)c2ncn(C(C)C)c2n1,inactive
11,COc1cccc(C(=O)N2CCN(c3ccccn3)CC2)c1,inactive
12,Nc1nc(Nc2ccccc2)nc(NCCO)c1[N+](=O)[O-],inactive
13,COc1ccc(C(=O)c2sc(Nc3ccccc3F)nc2N)cc1,inactive
14,Cc1nn(-c2ccccn2)c2c1C(=O)CC(C)(C)C2Br (stereo unspecified),inactive
15,COc1ccccc1C(=O)N1CCN(c2ccccn2)CC1,inactive
16,Oc1ccc(/C=N/Nc2ccc(C(F)(F)F)cn2)cc1,inactive
17,Oc1ccc(C=NNc2ccccn2)c(O)c1,inactive
18,Cc1cc(C)c2nc(C(F)(F)F)c(C#N)c(N)c2c1,inactive
